# Test results taken from ChEMBL document CHEMBL3988442, “University of Dundee, Small-Polar-MMV Screening Library” (2021).
# In all, about 48,000 compounds went through this assay and about 13,000 (27%) showed an effect of 50% or more. Some of the results follow.
# Tested on: Wolbachia pipientis
# Assay: Anti-Wolbachia Cell-Based Screen
# Format: functional
# Set-up: scale not given: in the data most compounds retested in dose-response had high values
# Settings: 5 µM
row,Compound,Percent Effect
1,Cc1ccc(CN2CCc3ncnc(C4CC4)c3CC2)s1.O=C(O)C(F)(F)F,-13.47%
2,CC(C)c1nnc(NCc2cc3n(n2)CCN(C2CCCCC2)C3)s1,8.692%
3,Cc1ccc(OC2CCN(C(=O)Cc3c(C)[nH]c(=O)[nH]c3=O)CC2)cc1,33.83%
4,N#Cc1cn(CCCN2CCc3ccccc32)c(=O)[nH]c1=O,7.257%
5,Cn1cnnc1C1CCCN(C(=O)NCc2ccccn2)C1 (centres undefined),107.2%
6,c1cnn(CC2CN(c3ncnc4c3CCC4)CCO2)c1 (centres undefined),-17.69%
7,CCOCC(O)CN1CCN(C(=O)c2cc(F)ccc2C)CC1 (centres undefined),-5.879%
8,CCN(C(=O)c1nc2c(s1)CCCN2Cc1ccccc1)C(C)C,-4.382%
9,Cn1ccnc1CN1CCCN(C(=O)c2ccc3cc[nH]c3c2)CC1,138.1%
10,O=C(CC1CC1)NCc1cc(=O)n2c(n1)CN(Cc1ccoc1)CCC2,68.76%
11,Cc1nc(COC[C@@H]2CC[C@H]3[C@H](CCN3C(=O)C3CC3)O2)cs1,-1.141%
12,Cc1cc(F)ccc1C(=O)N1C[C@@H]2COC[C@]2(COCC2CC2)C1,3.024%
13,CN1CC[C@H](N(Cc2ccccc2)Cc2ccccc2)C[C@H](O)C1,97.14%
14,Cc1ccc(C(C)NC(=O)Nc2ccccc2CN2CCOCC2)o1 (centres undefined),2.687%
15,c1csc(N2CCN(c3ncnc4sccc34)CC2)n1,140.7%
16,Cc1ccc(-c2cccc(-c3ccn(CCN4CCCC4)n3)c2)nn1,-8.933%
17,Cc1cc(CNC(=O)NCC(O)c2cccc(F)c2)no1 (centres undefined),-1.718%
18,CCc1nnc(SC2CCN(c3ccccc3F)C2=O)n1C (centres undefined),-9.884%
19,O=C(NCCN1CCCCC1)C(c1ccccc1)N1CCCC1 (centres undefined),103.1%
20,CC(C)(C)C(=O)NCCCc1nc2ccccc2[nH]1,0.1098%
21,CN(CC(=O)N1CCN(c2ccccc2F)CC1)c1cnccn1,4.093%
22,Cc1cccc(C(C(=O)NCC2(O)CCCCC2)N(C)C)c1 (centres undefined),-2.512%
23,CC(C)n1nc2c(cc1=O)CN(CC1CCCCO1)CC2 (centres undefined),3.458%

row,Compound,Percent Effect
1,Cc1oc(CNC(=O)Cc2ccccc2Cl)cc1C(=O)O,-14.11%
2,COc1ccc(S(=O)(=O)NCCC(O)c2cc(C)oc2C)c(C)c1 (centres undefined),2.617%
3,COc1ccc(CC(C)(O)CNC(=O)Cc2ccc(F)cc2)cc1 (centres undefined),8.313%
4,CCCN1CCN(C(=O)c2cc[nH]n2)[C@H]2CS(=O)(=O)C[C@H]21,3.177%
5,CN(C)C(=O)[C@H]1CCS(=O)(=O)[C@@H]2CN(c3ncccn3)C[C@H]12,99.37%
6,CCOc1ccc(CNCc2cccnc2N(C)C)cc1,80.05%
7,COc1ccc(OC)c(C(=O)N(C)Cc2nnc3ccccn23)c1,126.3%
8,O=C(c1cnccn1)N1CCn2cnc(COCC3CC3)c2C1,-16.54%
9,O=C(NCCNC(=O)c1scnc1Cl)c1ccccc1,-1.754%
10,Cc1cccc(CN2CCN(c3ncnc4[nH]cnc34)CC2CCO)n1 (centres undefined),8.055%
11,OC(COCc1cccs1)CSc1nnc2ccccn12 (centres undefined),9.754%
12,CN(C)c1nc2c(c(N3CCCC3)n1)CCN(C(=O)c1ccc[nH]1)CC2,91.66%
13,Cc1nn(C)c(N2CCOCC2)c1CNCC1CCS(=O)(=O)C1 (centres undefined),-15.3%
14,Fc1ccc(C(CNc2ccncn2)N2CCCC2)cc1 (centres undefined),85.77%
15,CCC(CO)N(Cc1cccs1)C(=O)CNS(=O)(=O)c1cccs1 (centres undefined),5.395%
16,Cc1nc(C)n(CCCNC(=O)C(C)n2ccnc2C(C)C)n1 (centres undefined),3.373%
17,CCn1ccc2ccnc(CC3CN(C(=O)c4ccc(F)cc4)C3)c21,128.6%
18,COc1ccccc1OCC(=O)NS(=O)(=O)c1ccc(Cl)cc1F,6.198%
19,FC(F)(F)C1CCCn2c(CNCc3ccco3)nnc21 (centres undefined),4.38%
20,Cn1nnnc1SCCNC(=O)C1CCN(C(=O)C2CCC2)CC1,1.92%
21,CC(=O)Nc1cc(C(=O)N2CCOCC2c2ccc(C)o2)ccc1F (centres undefined),-2.563%
22,Cc1nc2ccnn2c(C)c1CCC(=O)N1CCN(C2CC2)CC1,0.559%
23,Cc1ccccc1OCC1CCCN(C(=O)Cc2c[nH]c(=O)[nH]c2=O)C1 (centres undefined),-4.345%

row,Compound,Percent Effect
1,Cc1ccc(-n2nnc(C(=O)NCC3(CO)CC3)c2C2CC2)cc1,112.7%
2,O=c1cc(CN(CCO)C2CC2)nc2ccc(Cl)cn12,-6.925%
3,Cc1ncsc1CCC(=O)NC1CCN(c2ncccc2C#N)CC1,5.658%
4,O=C(O)C(F)(F)F.O=C(O)C(F)(F)F.c1cncc(C2COC3(CCN(Cc4nccs4)CC3)C2)c1 (centres undefined),106.4%
5,Cl.O[C@@H]1CN(Cc2ccc(F)c(F)c2)CC[C@H]1NCc1ccccn1,84.03%
6,CCCC(=O)Nc1ccc(CC(=O)N(CC)CC2CCCCO2)cc1 (centres undefined),-7.616%
7,Cc1ncc2c(n1)CN(Cc1nc3c(F)cccc3[nH]1)CC2,-1.881%
8,COc1ccc(CN2CCN(Cc3nccn3C)C(C)C2)cc1F (centres undefined),3.11%
9,CCC1CN(C(=O)c2cncc(C)c2)CCC(=O)N1Cc1ccccc1 (centres undefined),-10.11%
10,O=C(C1CCOCC1)N1C[C@H]2C[C@H](OCc3ccccc3)C[C@H]2C1,85.95%
11,CN(C)CCNC(=O)c1nc2c(o1)CN(C(=O)c1cccnc1)C2.O=C(O)C(F)(F)F.O=C(O)C(F)(F)F,-13.48%
12,CNS(=O)(=O)c1ccc(CN2CCN(Cc3ncccc3C)CC2)cc1,2.71%
13,CCN(CC1CCOC1)C(=O)c1nc(-c2ccco2)sc1C (centres undefined),14.29%
14,COc1ccc(-c2cccc(-c3ccn(CCN(C)C)n3)c2)nn1,-17.53%
15,O=C(c1ccnc(-n2ccnc2)c1)N1CCCC(n2ccnc2)C1 (centres undefined),100.2%
16,COCCN1CCCC2(CCN(c3cc(C)c(C#N)c(C)n3)C2)C1=O (centres undefined),99.04%
17,CC(C)c1cc(NC(=O)CN2CCC(C(N)=O)CC2)on1,115.1%
18,Cc1ccc(CN2C[C@@H]3[C@@H](C(=O)N4CCCC4)CCS(=O)(=O)[C@@H]3C2)cc1.O=C(O)C(F)(F)F,-5.739%
19,CCCC(NC(=O)c1cc(C)n(C2CC2)c1C)c1nnn[nH]1 (centres undefined),4.085%
20,Cc1cc(C[C@@H]2CCC[C@H]2NCc2ccccc2C(F)(F)F)on1.O=C(O)CC(O)(CC(=O)O)C(=O)O,-4.697%
21,Cc1cn2c(n1)CCC(NC(=O)CCCn1cncn1)C2 (centres undefined),102.3%
22,Cc1nc(CO[C@H]2CN(C(=O)c3cccnc3)[C@@H]3COC[C@H]23)cs1,-38.06%
23,COc1ccccc1Oc1ncccc1CNC(=O)C1COC(=O)N1 (centres undefined),98.82%
